According to the supplement of paper PMC10849652:
About 8,800 targets were measured; listed, in parts, are those with a hit and a random draw of the rest. About 0.5% of all pairs of compound and target were hits. Values without a mark were called inactive.

Experiments:
Assay in all cases: log2 fold change, soluble protein after heating vs DMSO (PISA); higher = thermal stabilisation; K562 lysate, 10 uM; active = over 0.2 and 3.5 SD of the protein, either way, in both replicates (recomputed)
nilotinib = compound: Cc1cn(-c2cc(NC(=O)c3ccc(C)c(Nc4nccc(-c5cccnc5)n4)c3)cc(C(F)(F)F)c2)cn1 [nilotinib]
Procedure, shortened: (§1)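 The values are log-two fold changes in thermal stability compared with solvent controls and come from duplicates. They were obtained by TMTpro 16plex LC-MS/MS, with channel sums equalised, on the supernatant after 21,000xg for 90 min. That supernatant came from crude K562 extract at 1 mg/mL protein treated with 10 μM compound for 30 min, heated for 3 min across 48°C-58°C, pooled and brought to 0.5% NP-40 at 4°C.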

[1] = compound: Cc1nc(Nc2n[nH]c3c2CN(C(=O)N[C@H](CN(C)C)c2ccccc2)C3(C)C)c2sccc2n1
Procedure, shortened: as §1

dasatinib = compound: Cc1nc(Nc2ncc(C(=O)Nc3c(C)cccc3Cl)s2)cc(N2CCN(CCO)CC2)n1 [dasatinib]
Procedure, shortened: as §1

[2] = compound: Cc1ncc(-c2ccnc(Nc3ccc(S(C)(=O)=O)cc3)n2)n1C(C)C
Procedure, shortened: as §1

[3] = compound: Cn1cc(-c2ccc3c(c2)CCN3C(=O)Cc2cccc(C(F)(F)F)c2)c2c(N)ncnc21
Procedure, shortened: as §1

quisinostat = compound: Cn1cc(CNCC2CCN(c3ncc(C(=O)NO)cn3)CC2)c2ccccc21 [quisinostat]
Procedure, shortened: as §1

tipifarnib = compound: Cn1cncc1[C@@](N)(c1ccc(Cl)cc1)c1ccc2c(c1)c(-c1cccc(Cl)c1)cc(=O)n2C [tipifarnib]
Procedure, shortened: as §1

[4] = compound: NC(=O)Nc1cc(-c2cccc(F)c2)sc1C(=O)N[C@H]1CCCNC1
Procedure, shortened: as §1

[5] = compound: NC(=O)c1cnc(N[C@@H]2CCCC[C@@H]2N)nc1Nc1cccc(-n2nccn2)c1
Procedure, shortened: as §1

[6] = compound: NC1(c2ccc(-c3nc4ccn5c(=O)[nH]nc5c4cc3-c3ccccc3)cc2)CCC1
Procedure, shortened: as §1

[7] = compound: NCC(=O)Nc1ccc(-n2nc(C(F)(F)F)cc2-c2ccc3c(ccc4ccccc43)c2)cc1
Procedure, shortened: as §1

vorinostat = compound: O=C(CCCCCCC(=O)Nc1ccccc1)NO [vorinostat]
Procedure, shortened: as §1

silmitasertib = compound: O=C(O)c1ccc2c(c1)nc(Nc1cccc(Cl)c1)c1ccncc12 [silmitasertib]
Procedure, shortened: as §1

[8] = compound: O=C1NC(=O)C(c2cnc3ccccn23)=C1c1cn2c3c(cc(F)cc13)CN(C(=O)N1CCCCC1)CC2
Procedure, shortened: as §1

entospletinib = compound: c1cn2cc(-c3ccc4cn[nH]c4c3)nc(Nc3ccc(N4CCOCC4)cc3)c2n1 [entospletinib]
Procedure, shortened: as §1

Chain of UniProt Q13409 (Q13409 whole entry, looked up): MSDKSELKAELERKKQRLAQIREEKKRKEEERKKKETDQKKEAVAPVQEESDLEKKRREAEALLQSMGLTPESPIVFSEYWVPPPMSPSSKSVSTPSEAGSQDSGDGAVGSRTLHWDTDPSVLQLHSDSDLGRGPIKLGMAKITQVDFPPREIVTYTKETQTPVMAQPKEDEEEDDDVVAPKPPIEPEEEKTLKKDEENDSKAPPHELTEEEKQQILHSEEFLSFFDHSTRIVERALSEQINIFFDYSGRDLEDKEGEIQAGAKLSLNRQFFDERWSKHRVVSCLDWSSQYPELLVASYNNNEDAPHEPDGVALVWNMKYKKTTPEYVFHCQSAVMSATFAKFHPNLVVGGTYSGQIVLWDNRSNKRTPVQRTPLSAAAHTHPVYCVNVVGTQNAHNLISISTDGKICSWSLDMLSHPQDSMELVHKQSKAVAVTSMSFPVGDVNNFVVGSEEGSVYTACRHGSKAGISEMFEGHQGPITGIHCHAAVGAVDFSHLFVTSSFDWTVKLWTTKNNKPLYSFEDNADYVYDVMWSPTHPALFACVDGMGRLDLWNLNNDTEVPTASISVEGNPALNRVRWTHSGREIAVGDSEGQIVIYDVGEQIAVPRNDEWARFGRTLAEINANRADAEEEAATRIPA
Chain of UniProt Q9NZJ0 (Q9NZJ0 whole entry, looked up): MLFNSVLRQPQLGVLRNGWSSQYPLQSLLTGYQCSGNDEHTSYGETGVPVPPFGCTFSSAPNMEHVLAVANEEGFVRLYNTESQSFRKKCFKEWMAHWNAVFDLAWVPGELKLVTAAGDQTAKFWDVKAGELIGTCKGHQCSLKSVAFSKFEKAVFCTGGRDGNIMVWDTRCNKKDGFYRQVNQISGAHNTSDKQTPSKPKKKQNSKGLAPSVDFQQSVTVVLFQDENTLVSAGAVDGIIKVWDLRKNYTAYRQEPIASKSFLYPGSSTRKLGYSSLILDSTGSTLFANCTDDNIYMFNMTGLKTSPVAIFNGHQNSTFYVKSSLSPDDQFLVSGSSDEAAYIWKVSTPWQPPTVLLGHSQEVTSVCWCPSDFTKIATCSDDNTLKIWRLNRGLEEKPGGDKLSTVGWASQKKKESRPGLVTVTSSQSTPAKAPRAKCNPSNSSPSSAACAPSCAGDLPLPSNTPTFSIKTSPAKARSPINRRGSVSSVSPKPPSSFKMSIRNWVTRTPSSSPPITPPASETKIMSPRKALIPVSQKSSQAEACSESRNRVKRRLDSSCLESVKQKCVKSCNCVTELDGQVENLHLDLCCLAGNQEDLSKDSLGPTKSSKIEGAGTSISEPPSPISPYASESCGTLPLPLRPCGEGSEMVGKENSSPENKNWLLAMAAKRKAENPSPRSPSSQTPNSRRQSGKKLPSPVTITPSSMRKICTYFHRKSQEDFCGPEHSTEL
Chain of UniProt Q9NZJ5 (Q9NZJ5 whole entry, looked up): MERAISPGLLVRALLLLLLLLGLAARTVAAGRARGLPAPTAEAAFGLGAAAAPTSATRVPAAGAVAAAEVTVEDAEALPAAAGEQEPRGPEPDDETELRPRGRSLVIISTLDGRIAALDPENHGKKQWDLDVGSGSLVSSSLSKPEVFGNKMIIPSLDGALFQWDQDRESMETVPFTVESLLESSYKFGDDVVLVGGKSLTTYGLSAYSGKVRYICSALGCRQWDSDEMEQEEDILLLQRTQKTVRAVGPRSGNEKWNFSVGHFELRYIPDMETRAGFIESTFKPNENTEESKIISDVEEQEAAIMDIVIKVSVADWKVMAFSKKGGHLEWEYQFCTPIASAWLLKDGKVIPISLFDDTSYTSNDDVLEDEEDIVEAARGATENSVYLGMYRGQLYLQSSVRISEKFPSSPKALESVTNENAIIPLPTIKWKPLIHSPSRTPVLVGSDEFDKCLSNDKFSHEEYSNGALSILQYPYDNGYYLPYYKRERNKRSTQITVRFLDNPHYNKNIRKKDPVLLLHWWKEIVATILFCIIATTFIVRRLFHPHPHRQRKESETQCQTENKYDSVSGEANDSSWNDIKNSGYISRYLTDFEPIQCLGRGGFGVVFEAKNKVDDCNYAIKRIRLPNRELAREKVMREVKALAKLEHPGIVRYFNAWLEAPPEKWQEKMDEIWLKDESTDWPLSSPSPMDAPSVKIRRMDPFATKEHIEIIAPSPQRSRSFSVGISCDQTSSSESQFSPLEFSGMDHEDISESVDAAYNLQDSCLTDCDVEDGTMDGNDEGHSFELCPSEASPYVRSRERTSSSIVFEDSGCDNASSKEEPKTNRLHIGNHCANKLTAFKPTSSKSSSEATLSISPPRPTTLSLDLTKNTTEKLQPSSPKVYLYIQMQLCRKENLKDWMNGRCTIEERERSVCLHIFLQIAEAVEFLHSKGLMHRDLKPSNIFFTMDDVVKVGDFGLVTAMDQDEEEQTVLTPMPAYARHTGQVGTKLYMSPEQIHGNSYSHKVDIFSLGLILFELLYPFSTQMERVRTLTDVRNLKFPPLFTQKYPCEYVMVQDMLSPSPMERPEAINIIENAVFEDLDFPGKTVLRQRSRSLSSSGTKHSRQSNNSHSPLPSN
Chain of UniProt Q9NZC3 (Q9NZC3 whole entry, looked up): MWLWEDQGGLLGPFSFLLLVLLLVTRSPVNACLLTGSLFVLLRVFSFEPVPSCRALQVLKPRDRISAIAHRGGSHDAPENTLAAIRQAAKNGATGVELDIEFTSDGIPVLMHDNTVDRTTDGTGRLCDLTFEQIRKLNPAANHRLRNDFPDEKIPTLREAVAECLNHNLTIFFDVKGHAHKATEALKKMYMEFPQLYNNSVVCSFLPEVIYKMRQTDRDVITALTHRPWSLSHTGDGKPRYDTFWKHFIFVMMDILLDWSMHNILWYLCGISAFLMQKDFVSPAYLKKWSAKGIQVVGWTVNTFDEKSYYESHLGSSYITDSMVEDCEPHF
Chain of UniProt P0C2W1 (P0C2W1 whole entry, looked up): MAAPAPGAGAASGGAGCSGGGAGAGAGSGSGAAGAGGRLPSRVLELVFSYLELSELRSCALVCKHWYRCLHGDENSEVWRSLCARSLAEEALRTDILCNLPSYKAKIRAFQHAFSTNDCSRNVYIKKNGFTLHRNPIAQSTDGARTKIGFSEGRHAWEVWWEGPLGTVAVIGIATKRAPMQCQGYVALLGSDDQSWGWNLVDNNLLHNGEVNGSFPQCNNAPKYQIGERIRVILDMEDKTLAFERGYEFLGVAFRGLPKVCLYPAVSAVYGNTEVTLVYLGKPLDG
Chain of UniProt Q9UKR5 (Q9UKR5 whole entry, looked up): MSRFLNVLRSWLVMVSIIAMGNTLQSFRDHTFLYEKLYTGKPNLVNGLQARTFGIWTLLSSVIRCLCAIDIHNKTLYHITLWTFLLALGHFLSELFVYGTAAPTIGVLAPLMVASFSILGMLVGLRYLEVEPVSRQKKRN
Chain of UniProt Q9P0K8 (Q9P0K8 whole entry, looked up): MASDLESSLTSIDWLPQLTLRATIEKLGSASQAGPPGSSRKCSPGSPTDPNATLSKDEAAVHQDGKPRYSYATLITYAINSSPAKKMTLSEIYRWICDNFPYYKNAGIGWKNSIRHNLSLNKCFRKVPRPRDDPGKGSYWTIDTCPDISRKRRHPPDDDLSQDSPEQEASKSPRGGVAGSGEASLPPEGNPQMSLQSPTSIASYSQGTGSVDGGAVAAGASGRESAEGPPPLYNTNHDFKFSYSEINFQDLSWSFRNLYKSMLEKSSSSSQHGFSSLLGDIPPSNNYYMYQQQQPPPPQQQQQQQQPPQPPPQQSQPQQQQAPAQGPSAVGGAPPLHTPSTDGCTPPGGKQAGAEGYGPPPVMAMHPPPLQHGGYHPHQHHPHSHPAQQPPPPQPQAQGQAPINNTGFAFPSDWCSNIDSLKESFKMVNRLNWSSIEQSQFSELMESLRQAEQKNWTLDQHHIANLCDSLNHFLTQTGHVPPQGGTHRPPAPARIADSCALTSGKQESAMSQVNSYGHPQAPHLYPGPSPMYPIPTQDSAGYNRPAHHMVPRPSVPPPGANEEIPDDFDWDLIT
Chain of UniProt Q8NFI3 (Q8NFI3 whole entry, looked up): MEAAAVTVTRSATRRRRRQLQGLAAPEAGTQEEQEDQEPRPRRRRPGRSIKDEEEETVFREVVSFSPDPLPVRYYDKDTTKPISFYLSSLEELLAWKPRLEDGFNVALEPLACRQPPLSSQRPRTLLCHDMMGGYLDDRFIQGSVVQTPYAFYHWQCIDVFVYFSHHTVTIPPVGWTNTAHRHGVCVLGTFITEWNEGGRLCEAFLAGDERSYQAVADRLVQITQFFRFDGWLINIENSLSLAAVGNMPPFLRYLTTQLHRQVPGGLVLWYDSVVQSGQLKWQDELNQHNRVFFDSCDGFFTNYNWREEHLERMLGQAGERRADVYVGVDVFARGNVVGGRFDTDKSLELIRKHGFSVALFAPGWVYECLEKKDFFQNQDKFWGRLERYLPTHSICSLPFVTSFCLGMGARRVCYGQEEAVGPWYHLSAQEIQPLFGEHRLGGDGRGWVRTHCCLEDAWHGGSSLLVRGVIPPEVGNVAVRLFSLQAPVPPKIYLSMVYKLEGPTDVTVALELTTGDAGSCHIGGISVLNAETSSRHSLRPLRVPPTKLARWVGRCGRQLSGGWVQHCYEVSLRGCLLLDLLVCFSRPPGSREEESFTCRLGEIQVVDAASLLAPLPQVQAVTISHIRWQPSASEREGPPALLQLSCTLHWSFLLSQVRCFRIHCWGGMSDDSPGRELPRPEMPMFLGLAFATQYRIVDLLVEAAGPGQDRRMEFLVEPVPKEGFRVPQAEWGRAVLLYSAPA
Chain of UniProt Q9BPY3 (Q9BPY3 whole entry, looked up): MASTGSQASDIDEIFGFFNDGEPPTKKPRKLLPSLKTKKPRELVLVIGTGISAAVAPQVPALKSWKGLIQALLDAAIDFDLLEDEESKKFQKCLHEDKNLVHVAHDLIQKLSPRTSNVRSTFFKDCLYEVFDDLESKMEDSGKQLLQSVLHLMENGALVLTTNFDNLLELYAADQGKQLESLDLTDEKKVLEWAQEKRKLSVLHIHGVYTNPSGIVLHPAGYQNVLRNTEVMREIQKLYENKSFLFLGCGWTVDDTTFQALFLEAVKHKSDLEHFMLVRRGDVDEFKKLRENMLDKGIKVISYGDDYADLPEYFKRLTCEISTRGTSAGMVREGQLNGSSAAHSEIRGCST

Target	log2 fold change (nilotinib)	log2 fold change [1]	log2 fold change (dasatinib)	log2 fold change [2]	log2 fold change [3]	log2 fold change (quisinostat)	log2 fold change (tipifarnib)	log2 fold change [4]	log2 fold change [5]	log2 fold change [6]	log2 fold change [7]	log2 fold change (vorinostat)	log2 fold change (silmitasertib)	log2 fold change [8]	log2 fold change (entospletinib)
EDC4 (UniProt Q6P2E9)	0	0.007	-0.058	0.007	-0.002	-0.071	-0.001	0.01	0.027	0.011	0.045	-0.453 (active)	0.011	0.004	0.02
ENGASE (UniProt Q8NFI3)	0.02	-0.083	0.029	-0.034	0.028	0.009	0.043	-0.04	0.011	-0.025	-0.01	-0.337 (active)	0.05	-0.013	-0.004
EGLN1 (UniProt Q9GZT9)	0.006	0.007	-0.045	-0.066	0.03	-0.048	-0.05	0.044	0.039	0.006	0.008	-0.395 (active)	0.025	-0.024	-0.009
FAM118B (UniProt Q9BPY3)	-0.018	0.002	-0.039	-0.009	-0.008	-0.06	-0.015	0.021	0.032	-0.007	0	-0.273 (active)	0.018	0	-0.005
GDE1 (UniProt Q9NZC3)			0.012		-0.012	0.085		0.029	-0.02	-0.022		-0.007	0.006	0.04	-0.162
FBXO45 (UniProt P0C2W1)	0.025	0.028		-0.088		-0.006	-0.011	0.008	0.147	-0.002	-0.013	-0.367 (active)	0.127	0.021	-0.05
FBRSL1, A0A3B3IRR3	0.034	0.022	0.01	0.013	-0.042	0.031	-0.073	0.029		0.066	0.043	0.142	-0.013	0.069	-0.087
GABPB1 isoform 3 (UniProt Q06547)			-0.086		0.034	-0.017		-0.012	-0.037	-0.016	-0.012	-0.41 (active)	0.08	0.067	-0.024
DYRK1A isoform 2 (UniProt Q13627)						-0.095		0.139		-0.047		-0.222	-0.035	0.002	
EPB41, A0A2R8Y783			0.028		-0.11				-0.108		-0.071				0.393
FAT2 (UniProt Q9NYQ8)	-0.086	0.086		0.014		-0.978 (active)	-0.028	0.36	0.025	-0.087	0.393	0.001	0.098	0.178	0.162
GAPVD1 (UniProt Q14C86)									-0.023						
FOXL2 (UniProt P58012)			0.023		-0.013				-0.15	0.076		-0.501	-0.027		-0.352
EWSR1 (UniProt H7BY36)			-0.104		-0.025	0.112		0.118			0.136			-0.047	0.016
EIF2B5, A0A3B3ITK8	-0.455	0.16		-0.134			0.313		-0.054						
FOXJ2 (UniProt Q9P0K8)	0.033	0.29	0.056	0.077	0.018		-0.293			-0.111		-0.208	-0.058		0.033
DYNC1I2 isoform 2 (UniProt Q13409)			-0.058		0.046	-0.009		0.024	-0.008	-0.025	0.138	0.07	0.008	0.054	0.039
ERG28 (UniProt Q9UKR5)			0.029		0.059				-0.015						0.009
FAM204A (UniProt Q9H8W3)						-0.129		0.069		0.098	-0.057	-0.211	-0.095	0.044	
DST isoform 3 (UniProt Q03001)										-0.071		-0.041	0.087		-0.004
EID1 (UniProt Q9Y6B2)	0.067	0.085	-0.306	0.05	0.32		0.021			0.133		-0.192	0.191		-0.143
EPN2 (UniProt I3L356)	-0.248	0.062		-0.291			0.238		0.021						
FAM111A (UniProt Q96PZ2)			-0.097		0.015	0.18		0.039	0.035	-0.037	0.036	-0.364	0.1	0.048	0.044
EIF2AK3 (UniProt Q9NZJ5)	0.124	0.012	-0.385	-0.001	0.269		-0.088		0.104	-0.166		-0.142	0.241		
DTL (UniProt Q9NZJ0)	0.005	-0.022	0.044	-0.052	0.066	-0.227 (active)	0.036	0.025		0.048	-0.011	-0.165	-0.042	0.052	
FAM53B (UniProt Q14153)	0.015	0.013	0.036	0.004	0.14	-0.078	-0.013	0.093		0.042	0.056	-0.06	0.049	0.02	-0.003
EHHADH (UniProt Q08426)	-0.048	-0.091	-0.011	0.045	-0.047	-0.072	0.052	-0.003	0.025	0.097		0.706 (active)	-0.035	-0.048	-0.013
FAT1 (UniProt Q14517)						0.572 (active)		-0.105	-0.017	-0.071		-0.229	0.077	-0.196	-0.034
GAA (UniProt P10253)	0.058	0.115		0.267		0.024	-0.336	0.007	-0.014	-0.003	-0.038	-0.176	-0.092	-0.056	0.068
EPB41 isoform 4 (UniProt P11171)	0.124	0.044		-0.165		-0.077	0.036	0.053	0.089	-0.096		0.071	0.101	-0.085	
